Among the data in PubChem BioAssay AID602323 (The Scripps Research Institute Molecular Screening Center, 2012) are inhibition values, retold here.

Each structure is given as a SMILES string. Values without a mark were called inactive. Active and inactive are the calls of the source. How the calls were made is not given here.

This test deals with 80kDa SH. The test can be described thus: serine hydrolase inhibition in mouse brain membranes, late-stage follow-up, selectivity assay for DAGLb inhibitor project, biochemical, gel-based competitive ABPP, fluorescence, set 2 (AID 602323). The note with it: mouse brain membrane, at 1 µM, stronger effect = higher value.
On to `O=C(N1CCCCC1Cc1ccccc1)n1ncc(C(O)(c2ccccc2)c2ccccc2)n1` (stereo not given), for which the inhibition is 20%.

As to `O=C(N1CCCCC1Cc1ccccc1)n1cc(-c2ccc(-c3ccccc3CO)cc2)nn1` (stereo not given), the inhibition was 5%.

On to `CC(C)CN(CCc1ccccc1)C(=O)n1cc(-c2ccc(OC(F)(F)F)cc2)nn1`, for which the inhibition was 80% (active).

Turning to `COc1ccccc1-c1ccc(-c2cn(C(=O)N3CCCCC3Cc3ccccc3)nn2)cc1` (stereo not given), the inhibition is 0%.

Take `O=C(N1CCCCC1Cc1ccccc1)n1cc(-c2ccc(-c3ccc(C(F)(F)F)cc3)cc2)nn1` (stereo not given): the inhibition is 0%.

Take `O=C(c1ccc(-c2cn(C(=O)N3CCCCC3Cc3ccccc3)nn2)cc1)N1CCCCC1` (stereo not given): the inhibition is 20%.

`O=C(N1CCCCC1Cc1ccccc1)n1cc(-c2ccc(-c3ccoc3)cc2)nn1` (stereo not given): the inhibition was 20%.

Take `O=C(N1CCCCC1Cc1ccccc1)n1ncc(-c2ccc(OC(F)(F)F)cc2)n1` (stereo not given): the inhibition was 50% (active).

With `O=C(N1CCCCC1Cc1ccccc1)n1cc(-c2ccc(-c3cccc(CO)c3)cc2)nn1` (stereo not given), the inhibition is 10%.

For `O=C(N1CCCCC1Cc1ccccc1)n1cc(-c2ccc(-c3ccccc3C(F)(F)F)cc2)nn1` (stereo not given), the inhibition was 0%.

A word on the inhibition: it is the change of the read-out against control, counted positive when it falls.
